ARNT TACC3 PPI – disruptors of ARNT/TACC3 protein interaction, primary screen, biochemical, AlphaScreen, single concentration. AlphaScreen His-ARNT PAS-B/GST-TACC3 binding, luminescence; TACC3 fragment carries E629A point mutation. inhibition, % at 9.99 µM. 0.66% of 390,000 active;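 active = mean inhibition of replicates at least 50% and at least half of replicates each reaching 50%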;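 note: 0% = complete ARNT plus TACC3 wells and 100% = ARNT alone without TACC3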
iPSC survival up – enhancers of single-cell hiPSC survival, primary screen, ATPlite luminescence; 100% = ROCK inhibitor wells, 0% = DMSO; 0.044% of 360,000 active; survival enhancement, % at 20 µM; AID 602274, 2012; in the data active = survival enhancement above about 18%;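 note: cells exposed to compounds for 16 hours before the ATP read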
GSIS activator – GLuc luminescence reporter in INS-1E cells, primary screen for activators of glucose-dependent secretion of insulin; INS-1E GLuc reporter insulin secretion, 2-3 h; activation, % at 16.6 µM; 0.61% of 370,000 active;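 active = lowest replicate activation of at least 40%, so every replicate reaches that level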;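 note: 0% = median of neutral control wells and 100% = median of IBMX positive control wells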
CendR NRP1 mod – modulators of CendR peptide binding to NRP-1, primary screen, biochemical, fluorescence polarization, uHTS; FAM-RPARPAR peptide binding to NRP-1; inhibition, % at 25 µM; 0.85% of 360,000 active; AID 602438, 2012;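 active = inhibition or corrected inhibition above about 18%, plus a signal ratio from 0.5 to 1.5, limit read from the data, passing the limit was not always enough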
Target sequence (O14786 whole entry, looked up): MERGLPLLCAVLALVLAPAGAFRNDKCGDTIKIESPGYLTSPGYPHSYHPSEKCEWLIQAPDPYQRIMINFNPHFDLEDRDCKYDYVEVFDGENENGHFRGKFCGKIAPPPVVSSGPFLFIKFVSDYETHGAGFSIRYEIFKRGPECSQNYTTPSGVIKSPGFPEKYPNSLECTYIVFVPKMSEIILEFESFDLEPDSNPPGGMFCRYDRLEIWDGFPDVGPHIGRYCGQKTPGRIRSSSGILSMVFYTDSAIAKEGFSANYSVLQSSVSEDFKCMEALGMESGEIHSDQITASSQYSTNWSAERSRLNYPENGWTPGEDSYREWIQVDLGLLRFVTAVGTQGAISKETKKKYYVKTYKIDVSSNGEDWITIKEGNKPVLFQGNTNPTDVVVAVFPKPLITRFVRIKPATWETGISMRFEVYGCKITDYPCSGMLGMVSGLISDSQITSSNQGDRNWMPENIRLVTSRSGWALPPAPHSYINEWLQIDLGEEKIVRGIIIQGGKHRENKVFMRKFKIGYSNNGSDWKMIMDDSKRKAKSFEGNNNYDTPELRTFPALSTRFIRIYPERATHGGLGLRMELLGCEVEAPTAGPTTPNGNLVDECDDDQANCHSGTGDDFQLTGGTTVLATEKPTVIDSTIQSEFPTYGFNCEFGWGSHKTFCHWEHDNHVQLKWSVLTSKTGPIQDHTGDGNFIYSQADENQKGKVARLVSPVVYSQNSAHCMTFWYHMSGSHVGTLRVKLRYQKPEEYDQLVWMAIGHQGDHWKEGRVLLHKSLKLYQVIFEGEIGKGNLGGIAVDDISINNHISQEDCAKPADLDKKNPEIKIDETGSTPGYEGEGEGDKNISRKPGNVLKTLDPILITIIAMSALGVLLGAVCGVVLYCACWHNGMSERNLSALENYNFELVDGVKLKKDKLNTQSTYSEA
ABCB6 inh MLPCN – ABCB6 transporter inhibitors, primary screen, K562-ABCB6 cells, flow cytometry, MLPCN library; K562-ABCB6 porphyrin accumulation, 1 h; stronger effect = lower value; fluorescence ratio to DMSO, % at 10 µM; ATP-binding cassette sub-family B member 6 (Homo sapiens), Q9NP58; 0.19% of 360,000 active;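 active = fluorescence ratio to DMSO below 75%, the collection mean minus 3 SD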;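 note: signal is porphyrin accumulated inside mitochondria; 100% equals median channel fluorescence of DMSO control wells; lower ratio means ABCB6 inhibition with less porphyrin fluorescence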
ARNT Alpha ctr – AlphaScreen signal interference compounds, dose response, artefact control for ARNT-TACC3 interaction inhibitor project, biochemical, luminescence, cherry-pick; shares compounds with ARNT TACC3 PPI; His-ARNT PASB-GST AlphaScreen artifact counter-screen; AC50, µM (series often up to 68 µM), inactives show at the top dose activity change, negative = signal decrease; 50% of 1,200 active; AID 651705, 2012;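 active = every separate test run was called active for a drop in luminescence, with AC50 within twice the top valid dose, actives reach about 71 µM in these data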
* = called active by the depositor; x = no result shown; + = active, no number; [ ] = dose if it differs, or a comment. Most compounds without a hit are left out; they make up all but 1.8% or so of the library.

SMILES	ARNT TACC3 PPI	iPSC survival up	GSIS activator	CendR NRP1 mod	ABCB6 inh MLPCN	ARNT Alpha ctr
N#Cc1ccc(CC(=O)c2ccccc2)[nH]c1=O	+	0.4	-0.6	-15.2	100.0	-11.6%
CCC(=O)NC(c1cc(Cl)c2cccnc2c1O)C(C)C (stereo not given)	54.2*	-5.6	7.3	19.1	98.0	68.7µM*
COc1ccc(/C=N/Nc2nncn2N)cc1Br	54.8*	0.1	-17.1	8.2	94.0	-18.6%
O=C(N[C@H]1CC[C@H](CCn2cc(-c3ccccn3)nn2)O[C@H]1CO)c1ccccc1	54.0*	x	6.3	x	x	-10.3%[38 µM]
O=C(COC(=O)C1CCC1)Nc1ccccc1Sc1ccccc1	-8.4	2.9	3.4	-0.7	94.0	x
O=C(NCCCn1ccnc1)c1cc2cc([N+](=O)[O-])ccc2oc1=O	53.5*	-0.5	-12.5	-9.4	90.0	3.1%
CN(C)C(=O)C[C@@H]1CC[C@H](NC(=O)C2CC2)[C@@H](CO)O1	-9.3	x	x	x	x	x
C[C@]12CC[C@@H]3c4ccc(O[C@@H]5O[C@H](C(=O)O)[C@@H](O)[C@H](O)[C@H]5O)cc4CC[C@H]3[C@@H]1C[C@@H](O)[C@@H]2O	2.5	-0.1	1.1	6.9	102.0	x
O=C(N[C@@H]1CC[C@@H](CCn2cc(-c3ccccn3)nn2)O[C@H]1CO)c1cccnc1	70.9*	x	-2.5	x	x	36.6µM*
CC=Cc1ccc2n(c1=O)C[C@@H]1[C@@H](CO)[C@H](C(=O)NCc3ccccc3)N(S(C)(=O)=O)[C@H]21 (mixture of isomers)	6.4	x	2.1	x	x	x
O=C(NCCCn1ccnc1)c1ccc2nccnc2c1	58.1*	-0.4	-2.6	12.9	102.0	-8.5%
O=[N+]([O-])c1ccc(O)c2cccnc12	18.3	0.6	-37.2	7.0	102.0	x
CC(C)[C@H]1C(=O)N[C@H](c2ccc3c(c2)OCO3)CC=CC[C@@H](C)Oc2ccccc2C(=O)N1C (mixture of isomers)	x	x	-12.9	x	x	x
c1ccc(-c2cnc(-c3ccccn3)nn2)cc1	64.5*	-4.1	-0.2	4.2	102.0	32.2µM*
Cc1nn(-c2ccccc2)c(N)c1C(c1ccc(C(C)C)cc1)c1c(C)nn(-c2ccccc2)c1N	2.9	1.6	-11.8	1.8	98.0	x
COc1ccc2c3c(n(C)c2c1)[C@@H](CO)N(CC1CC1)CC31CN(S(=O)(=O)c2cccs2)C1	x	x	-10.1	x	x	x
CC(C)NC(=O)N(C)C[C@H]1OCCCC[C@H](C)Oc2ccc(NC(=O)Nc3ccccc3)cc2C(=O)N([C@H](C)CO)C[C@@H]1C	108.0*	x	5.3	x	x	-6.8%[42 µM]
COC(=O)C1=C/c2ccccc2C(C2CC2)N(Cc2ccc(OC)cc2)/C=C\1C(=O)OC (stereo not given)	17.1	x	x	x	x	x
COc1ccccc1Nc1cc2cc(Br)ccc2c(=O)[nH]1	54.8*	6.8	-18.2	-43.6	94.0	-26.0%
C=CCn1c(Cc2csc(N)n2)nnc1SCC(=O)Nc1ccc(C(=O)OCC)cc1	61.1*	0.0	6.3	-20.9	95.0	-30.2%
COc1ccc2c3c(n(C)c2c1)[C@@H](CO)NCC31CCN(C(=O)Nc2ccccc2F)CC1	x	x	4.5	x	x	x
N#CCC(=O)N/N=C\c1ccccc1OC/C=C/c1ccccc1	63.7*	0.9	-4.9	-4.3	109.0	54.6µM*
CCCNC(=O)c1cc(C2CCCCN2C(=O)c2cc(F)ccc2C)on1 (stereo not given)	x	2.4	-11.6	-5.1	89.0	x
C[C@H](CO)N1C[C@H](C)[C@@H](CN(C)C(=O)Nc2ccc(F)cc2)Oc2c(NS(=O)(=O)c3ccc(F)cc3)cccc2C1=O	-1.1	x	-3.8	x	x	x
Cc1ccc(CNc2nc(-c3ccccn3)nnc2-c2ccccc2)cc1C	x	x	x	x	x	2.75µM*
